SMILES strings stand for the structures. A number with no mark means an inactive call. Records with an inconclusive call do not appear. Activity calls are given as the source filed them. Unless noted, the call rests on the fitted dose curve; in most records, active means well fitted curve in the direction sought with a large enough effect in the repeat runs; inconclusive means weak or mixed curves; inactive means no such curve, though single readings can be large; an effect the other way counts as inactive or inconclusive.

The target of assay [1] is Luciferin 4-monooxygenase (Photinus pyralis) (UniProt P08659). As to the kind of experiment: qHTS assay to identify small molecule inhibitors of firefly luciferase (AID 1224835). Further: nearly all actives have a fitted effect of over 25% in size. Further: potency means the concentration at half of the fitted maximal effect. Put shortly:
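Biochemical qHTS: compounds run as interplate titrations against purified firefly enzyme, with D-luciferin and ATP each at its KM concentration. Light output recorded by CCD imaging.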
(qHTS replaces the single test concentration by a dilution series.)

Assay [2] is described as follows: qHTS assay to identify small molecule agonists of the constitutive androstane receptor (CAR) signaling pathway - cell viability counter screen (AID 1224836). Further: nearly all actives have a fitted effect of over 45% in size. Put shortly:
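Compound titrations (15 concentrations) went onto HepG2-CYP2B6-hCAR cells 4 h after seeding, alongside PK11195 at a final 0.75 uM; a 23 h, 37 C/5% CO2 incubation preceded CellTiter-Fluor viability measurement.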

Assay [3] can be described thus: qHTS assay to identify small molecule antagonists of the constitutive androstane receptor (CAR) signaling pathway - cell viability counter screen (AID 1224837). Further: nearly all actives have a fitted effect of over 45% in size. Put shortly:
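CITCO at 50 nM final was added alongside compounds (15 concentrations) to double-stable hCAR/CYP2B6-2.2kb HepG2 cells. Following 23 hr at 37 C, cell viability was quantified by CellTiter-Fluor fluorescence intensity.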

A short description of assay [4]: qHTS assay to identify small molecule antagonists of the estrogen related receptor signaling pathway with the pleiotropic PPARgamma coactivator (PGC) from Tox21 10K library (AID 1224841; call rule not given here; further: actives are mostly falling curves and most rising ones were filed inactive; nearly all actives have a fitted effect of over 50% in size). Put shortly:
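One-Glo luminescence, measured after half an hour at room temperature, quantified reporter output of PGC/ERR cells. These had been plated at 2,000 per well, incubated 6 h, dosed with compounds in DMSO, then kept 18 h at 37 C.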

A short description of assay [5]: qHTS assay to identify small molecule agonists of the estrogen related receptor signaling pathway with the pleiotropic PPARgamma coactivator (PGC) from Tox21 10K library (AID 1224842). Further: nearly all actives have a fitted effect of over 15% in size. Further: potency means the concentration at half of the fitted maximal effect. Put shortly: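 PGC/ERR reporter cell line, 2,000 cells per well, incubated 6 h at 37 C before 23 nL compound in DMSO was added. After 18 h at 37 C, One-Glo luminescence read following 30 min at room temperature.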

A short description of assay [6]: qHTS assay to identify small molecule agonists of the hypoxia (HIF-1) signaling pathway - cell viability counter screen (AID 1224844; calls by dose curve; further: nearly all actives have a fitted effect of over 50% in size). Put shortly: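 In this counter screen, HRE-bla ME-180 cell viability after 17 hrs of compound exposure at 37C was read by CellTiter-Glo luminescence, multiplexed with the beta-lactamase reporter measurement.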
Assay [7] can be described thus: qHTS assay to identify small molecule agonists of H2AX (AID 1224845; active means well fitted activation curve with a large enough effect in the signal ratio in the repeat runs, not every such curve was filed as active; the % refers to the signal ratio). Put shortly:
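Wild-type CHO-K1 cells, plated overnight, exposed 3hr at 37C to 15 concentrations (0.76% DMSO final). Lysed, then HTRF anti-pH2AX (S139) cryptate and anti-H2AX-d2 antibodies, 24 hr room temperature; 665/620 nm emission read.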

Assay [8] is described as follows: qHTS assay to identify small molecule agonists of the hypoxia (HIF-1) signaling pathway (AID 1224846; active means well fitted activation curve with a large enough effect in the signal ratio in the repeat runs, not every such curve was filed as active; the % refers to the signal ratio). Put shortly: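 ME-180 HRE-bla reporter cells; compounds in DMSO, 17 h at 37C; read-out beta-lactamase via CCF4-AM FRET.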
Assay [9] can be described thus: qHTS assay to identify small molecule antagonists of the estrogen related receptor (ERR) signaling pathway from Tox21 library (AID 1224848). Further: nearly all actives have a fitted effect of over 50% in size. Put shortly: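 Compounds dissolved in DMSO are pin-transferred onto ERR reporter cells (2,000 per well) that have settled for 6 h at 37 C. Plates then incubate 18 h at 37 C before ONE-Glo luciferase reagent and a luminescence read 30 min later.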

Assay [10] in a line: qHTS assay to identify small molecule agonists of the estrogen related receptor (ERR) signaling pathway from Tox21 library (AID 1224849; calls by dose curve; further: nearly all actives have a fitted effect of over 15% in size). To be noted: ERR reporter cell line, ONE-Glo luciferase, 18 h; at 92.4 µM (top of the series). Put shortly:
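Luciferase activity in ERR pathway reporter cells served as the agonist readout; exposure lasted 18 h at 37 C, with ONE-Glo detection after 30 min at room temperature.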

Assay [11] in a line: qHTS RealTime-Glo MT Cell Viability Assay in HepG2 cells - 24 hour (AID 1224867). Further: nearly all actives have a fitted effect of over 50% in size. Put shortly:
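Viability was tracked continuously by NanoLuc luminescence from prosubstrate reduced by living HepG2 cells, at successive time points over 40 h of compound exposure. Cells with reagent were preincubated 5 h at 37 °C before compound addition.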

The nature of assay [12]: A CellTox Green Cytotoxicity Assay to monitor cytotoxicity in HEK293 cells - 0 hour (AID 1224869). Further: nearly all actives have a fitted effect of over 50% in size. Put shortly: (§1)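 Real-time, in one plate: 600 HEK293 cells/well with dead-cell DNA dye, pinned compound after 5 h, 37 C incubation over 40 h; viable cells give no appreciable fluorescence.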
Assay [13] can be described thus: qHTS RealTime-Glo MT Cell Viability Assay in HepG2 cells - 40 hour (AID 1224870). Further: nearly all actives have a fitted effect of over 50% in size. Put shortly:
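HepG2 cells (600/well) mixed with RealTime-Glo MT reagent, settled 5 h at 37 C/5% CO2 before compound addition. Nonlytic NanoLuc luminescence from viable-cell prosubstrate reduction read repeatedly during 40 h treatment at 37 C.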

Assay [14] in a line: A CellTox Green Cytotoxicity Assay to monitor cytotoxicity in HEK293 cells - 40 hour (AID 1224871). Further: nearly all actives have a fitted effect of over 45% in size. Put shortly:
as §1

A short description of assay [15]: qHTS assay to identify small molecule antagonists of the estrogen related receptor signaling pathway with the pleiotropic PPARgamma coactivator (PGC) from Tox21 10K library - cell viability counter screen (AID 1224840; active means well fitted cell-killing curve with a large enough effect in the repeat runs, not every such curve was filed as active; further: nearly all actives have a fitted effect of over 40% in size). Put shortly: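 Readout: fluorescence intensity from CellTiter-Fluor after 30 min at 37 C/5% CO2. Preceded by 17.5 h treatment of PGC/ERR cells with DMSO-dissolved compounds, added 6 h post-seeding.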

The target in assay [16] is Thyrotropin receptor (Homo sapiens) (UniProt P16473). The assay can be described thus: qHTS assay to identify small molecule agonists of the thyroid stimulating hormone receptor (TSHR) signaling pathway (AID 1224843; calls by dose curve; further: nearly all actives have a fitted effect of over 45% in size). Put shortly: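 HEK293/TSHR, 800 cells/well; cpd 30 min RT; add cAMP-d2 + anti-cAMP-cryptate, 1 h RT; fluorescence read on plate reader. 15-pt titration, n=3.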
Sequence of Thyrotropin receptor (Homo sapiens) (P16473 whole entry, looked up): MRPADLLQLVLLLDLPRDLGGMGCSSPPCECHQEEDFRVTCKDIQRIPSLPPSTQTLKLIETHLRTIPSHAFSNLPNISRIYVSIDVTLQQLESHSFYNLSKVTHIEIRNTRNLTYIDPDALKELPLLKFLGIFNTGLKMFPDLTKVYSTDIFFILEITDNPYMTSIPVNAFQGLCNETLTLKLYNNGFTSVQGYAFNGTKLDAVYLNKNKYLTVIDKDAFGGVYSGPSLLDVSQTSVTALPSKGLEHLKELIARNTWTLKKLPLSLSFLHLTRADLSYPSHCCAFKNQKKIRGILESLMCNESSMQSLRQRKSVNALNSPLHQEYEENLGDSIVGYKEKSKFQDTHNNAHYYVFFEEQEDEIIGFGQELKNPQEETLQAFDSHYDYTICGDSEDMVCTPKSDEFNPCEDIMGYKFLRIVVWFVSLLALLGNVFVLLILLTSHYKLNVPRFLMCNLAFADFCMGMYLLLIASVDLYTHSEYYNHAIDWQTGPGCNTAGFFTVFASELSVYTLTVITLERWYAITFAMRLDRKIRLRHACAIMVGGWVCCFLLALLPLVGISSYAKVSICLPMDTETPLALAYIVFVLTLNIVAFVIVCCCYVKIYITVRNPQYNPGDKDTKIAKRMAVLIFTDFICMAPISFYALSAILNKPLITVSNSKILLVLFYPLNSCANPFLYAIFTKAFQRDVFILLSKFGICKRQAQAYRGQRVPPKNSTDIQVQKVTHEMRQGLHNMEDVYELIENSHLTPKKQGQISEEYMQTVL

The target in assay [17] is Nuclear receptor subfamily 1 group I member 3 (Homo sapiens) (UniProt Q14994). As to the kind of experiment: qHTS assay to identify small molecule antagonists of the constitutive androstane receptor (CAR) signaling pathway (AID 1224838). Further: nearly all actives have a fitted effect of over 40% in size. Put shortly: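 Inhibition of CITCO-driven (50 nM final) CYP2B6 reporter expression is measured in HepG2 cells stably carrying hCAR. Fifteen compound concentrations are applied for 24 h at 37 C, followed by luciferase luminescence.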
Sequence of Nuclear receptor subfamily 1 group I member 3 (Homo sapiens) (Q14994 whole entry, looked up): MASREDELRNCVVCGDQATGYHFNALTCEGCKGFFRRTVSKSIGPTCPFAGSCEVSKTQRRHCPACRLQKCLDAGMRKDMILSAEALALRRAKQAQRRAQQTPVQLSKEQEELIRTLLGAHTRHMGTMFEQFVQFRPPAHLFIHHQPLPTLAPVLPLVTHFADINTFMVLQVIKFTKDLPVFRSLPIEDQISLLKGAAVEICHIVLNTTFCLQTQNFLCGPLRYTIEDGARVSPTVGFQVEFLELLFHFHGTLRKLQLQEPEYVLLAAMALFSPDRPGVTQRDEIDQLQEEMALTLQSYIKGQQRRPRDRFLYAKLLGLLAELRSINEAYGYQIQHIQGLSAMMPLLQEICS

Assay [18] shares this target. As to the kind of experiment: qHTS assay to identify small molecule agonists of the constitutive androstane receptor (CAR) signaling pathway (AID 1224839). Further: nearly all actives have a fitted effect of over 15% in size. Put shortly:
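In this screen, CAR-driven CYP2B6 promoter activity is measured by luminescence in HepG2-CYP2B6-hCAR cells after 24 h with test compounds and 0.75 uM PK11195 (final concentration).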

Assay [19] in a line: qHTS assay to identify small molecule agonists of H2AX - cell viability counter screen (AID 1224847; calls by dose curve; further: nearly all actives have a fitted effect of over 30% in size; further: potency means the concentration at half of the fitted maximal effect). Put shortly: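 Read-out: CellTiter-Glo luminescence, 30 min RT. Cells: wild-type CHO-K1, 1000/well, 10% FBS, plated overnight at 37C. Treatment: 15 concentrations, 3 hr, 37C, 0.76% DMSO.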
Assay [20] in a line: qHTS RealTime-Glo MT Cell Viability Assay in HEK293 cells - 32 hour (AID 1224868). Put shortly: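 Viability tracked continuously by luminescence as live cells reduce a prosubstrate for NanoLuc; HEK293 cells preincubated 5 h, compound-treated at 37 C, and read at 0, 8, 16, 24, 32 and 40 h.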
On the % scale 0 is the no-effect control and ±100 the full control effect.

Sequence of Luciferin 4-monooxygenase (Photinus pyralis) (P08659 whole entry, looked up): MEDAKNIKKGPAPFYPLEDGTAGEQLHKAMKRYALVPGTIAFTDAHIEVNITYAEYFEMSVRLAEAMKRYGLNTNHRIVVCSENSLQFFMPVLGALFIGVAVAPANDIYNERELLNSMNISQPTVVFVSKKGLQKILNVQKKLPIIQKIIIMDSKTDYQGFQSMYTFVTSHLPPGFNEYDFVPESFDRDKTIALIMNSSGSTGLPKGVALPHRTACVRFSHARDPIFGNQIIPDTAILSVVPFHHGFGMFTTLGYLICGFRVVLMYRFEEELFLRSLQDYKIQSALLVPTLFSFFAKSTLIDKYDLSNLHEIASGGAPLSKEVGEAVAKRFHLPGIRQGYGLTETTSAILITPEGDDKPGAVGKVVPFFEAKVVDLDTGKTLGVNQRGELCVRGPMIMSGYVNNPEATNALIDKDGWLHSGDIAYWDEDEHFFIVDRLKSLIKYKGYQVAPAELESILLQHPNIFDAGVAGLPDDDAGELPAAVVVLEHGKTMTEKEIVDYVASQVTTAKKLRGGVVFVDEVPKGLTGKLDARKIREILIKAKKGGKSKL

Consider `OC12N=C(c3ccccc3)SC1Cc1cc(Cl)ccc12` (centres undefined), for which the Potency is 35.6 µM (active) in assay [1] and 8.63 µM (active) in [5]. Further, the Potency result in [2], in assay [3], in assay [4], in assay [6], in assay [7] and in assay [8] was “inactive” throughout. In addition, the Potency result in [9], in [11], in [12], in assay [13] and in assay [14] was “inactive” each time. For the same compound, in [10], the activity change, positive = activation was 47.6% (active).
As for `O=c1[nH]c(=O)n([C@H]2C[C@H](O)[C@@H](CO)O2)cc1F`, the Potency entry in [1], in assay [2], in assay [3], in assay [15], in assay [16] and in assay [6] was “inactive” throughout. Further, the Potency result in assay [11], in [12], in [13] and in assay [14] was “inactive” throughout.
Consider `OC[C@@H](O)[C@@H](O)CO`, for which the Potency result in assay [1], in [2], in [17], in assay [18], in assay [15] and in [4] was “inactive” throughout. Moreover, the Potency result in [5], in [16], in [6], in [7], in assay [8] and in assay [19] was “inactive” in each case. Moreover, the Potency result in assay [11], in assay [20], in assay [13] and in [14] was “inactive” in each case. In addition, the activity change, positive = activation in assay [10] was 4.53%.
Regarding `Cl[Si](Cl)(c1ccccc1)c1ccccc1`, the Potency result in assay [1], in assay [2], in assay [15], in assay [16], in assay [6] and in [7] was “inactive” throughout. Further, the Potency entry in assay [8], in assay [19], in assay [11], in assay [20], in assay [12] and in [13] was “inactive” in each case.
With `CN(C)Cc1ccccc1O`, the Potency result in assay [1], in [2], in [17], in assay [18], in assay [15] and in assay [4] was “inactive” in each case. For the same compound, the Potency entry in assay [5], in assay [16], in assay [6], in assay [7], in assay [8] and in assay [11] was “inactive” throughout. The Potency result in [20], in assay [12], in assay [13] and in assay [14] was “inactive” throughout. Further, in assay [10], the activity change, positive = activation was 0.52%.
On to `CC(CO)Oc1ccccc1` (centres undefined), for which the Potency entry in [1], in assay [2], in assay [3], in assay [15], in assay [16] and in assay [6] was “inactive” each time. For the same compound, the Potency entry in assay [7], in [8], in assay [11], in assay [20], in assay [12] and in [13] was “inactive” throughout. For the same compound, in assay [14], the Potency result was “inactive”.
Consider `CC1=Nc2ccccc2C1(C)C`, for which the Potency in [1] is 20 µM (active); in assay [5] it was 30.7 µM (active); in assay [19], 89.9 µM (active). The Potency entry in [2], in [15], in [4], in assay [16], in assay [6] and in assay [8] was “inactive” throughout. Further, the Potency result in [11], in [13] and in [14] was “inactive” each time.
Regarding `C[Si](Cl)(c1ccccc1)c1ccccc1`, the Potency result in assay [1], in assay [2], in assay [17], in assay [15], in [4] and in [5] was “inactive” throughout. Also, the Potency entry in assay [16], in assay [6], in assay [7], in [8], in assay [11] and in assay [12] was “inactive” in each case. The Potency entry in assay [13] is “inactive”. Also, the activity change, positive = activation in assay [10] was -19%.

(Values after PubChem BioAssay (Tox21).)
